The record followed here is PubChem BioAssay.

Assay [1] in a line: antimalarial activity against Dd2 strain (AID 2302;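 active means growth inhibition above 50% at the single 2 µM test dose, taken to imply half-maximal potency below 2 µM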;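 further: 0% = DMSO untreated growth and 100% = chloroquine plus artemisinin killed control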). Particulars: P. falciparum Dd2 in RBCs, LDH growth readout, 72 h; at 2 µM; active compounds read high.
A short description of assay [2]: human hepatoma cell viability loss – ATP luminescence, cytotoxicity control for P. falciparum antimalarial project, primary screen (AID 2303;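 active means inhibition above 50%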;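 further: 0% = DMSO wells and 100% = digitonin-killed cells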). Particulars: HepG2 viability, 24-48 h, at 10 µM, active compounds read high.
For assay [3], the target named is L-lactate dehydrogenase (Plasmodium falciparum (isolate CDC / Honduras)) (UniProt Q27743). Nature of the assay: PfLDH activity inhibition – cell lysate, 3D7 strain, counter-screen for P. falciparum growth inhibition project (AID 2304).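 Further: 0% = vehicle and 100% = reference inhibitor.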 Particulars: P. falciparum 3D7 crude extract, LDH APAD/NBT absorbance; at 2 µM; active compounds read high. In general terms: Counterscreens check selectivity or assay interference.
L-lactate dehydrogenase (Plasmodium falciparum (isolate CDC / Honduras)), sequence (Q27743 whole entry, looked up): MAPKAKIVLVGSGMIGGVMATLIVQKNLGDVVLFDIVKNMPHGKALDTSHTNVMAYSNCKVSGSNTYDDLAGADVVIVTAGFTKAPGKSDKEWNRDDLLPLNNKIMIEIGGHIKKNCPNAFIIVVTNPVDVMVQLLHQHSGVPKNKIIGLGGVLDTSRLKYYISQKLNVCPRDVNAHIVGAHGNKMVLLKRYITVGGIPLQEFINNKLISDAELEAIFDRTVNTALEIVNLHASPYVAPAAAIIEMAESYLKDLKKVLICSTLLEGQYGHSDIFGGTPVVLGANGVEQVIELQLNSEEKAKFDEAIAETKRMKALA

The nature of assay [4]: inhibition of 3D7 malaria parasite growth – strain 3D7 (AID 2306).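 Further: 0% = DMSO wells and 100% = chloroquine plus artemisinin control wells.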 Conditions: P. falciparum 3D7 erythrocytic growth, LDH absorbance, 72 h; at 2 µM; active compounds read high.
For assay [5], the target named is Calcium-dependent protein kinase 1 (Plasmodium falciparum (isolate 3D7)) (UniProt P62344). Description: PfCDPK1 kinase inhibitors, biochemical, TCAMS library (AID 1159585; cut-off not given, nearly all actives have IC50 up to about 0.98 µM;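 further: inhibitors leave more ATP so luminescence rises with inhibition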). Conditions: recombinant PfCDPK1, Kinase-Glo ATP depletion luminescence. (In general: In Kinase-Glo more light means more ATP remaining.)
Calcium-dependent protein kinase 1 (Plasmodium falciparum (isolate 3D7)), sequence (P62344 whole entry, looked up): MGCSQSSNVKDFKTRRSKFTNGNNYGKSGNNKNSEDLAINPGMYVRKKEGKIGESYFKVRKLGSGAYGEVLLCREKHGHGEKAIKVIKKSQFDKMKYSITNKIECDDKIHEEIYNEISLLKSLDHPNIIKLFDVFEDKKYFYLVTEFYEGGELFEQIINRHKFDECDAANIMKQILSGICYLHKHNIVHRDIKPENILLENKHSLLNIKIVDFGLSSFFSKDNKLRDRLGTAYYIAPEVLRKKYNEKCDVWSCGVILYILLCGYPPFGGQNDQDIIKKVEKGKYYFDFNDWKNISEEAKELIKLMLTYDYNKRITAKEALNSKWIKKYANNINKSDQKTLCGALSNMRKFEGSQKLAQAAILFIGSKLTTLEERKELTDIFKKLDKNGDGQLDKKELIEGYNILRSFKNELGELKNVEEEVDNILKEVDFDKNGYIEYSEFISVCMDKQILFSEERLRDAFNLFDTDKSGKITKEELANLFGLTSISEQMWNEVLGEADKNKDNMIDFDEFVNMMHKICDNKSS
For assay [6], the target named is Plasmodium falciparum protein kinase 6 (PK6, PF3D7_1337100) (UniProt Q8IDW1). Nature of the assay: PfPK6 kinase inhibitors, biochemical, TCAMS library (AID 1159586). Conditions: recombinant PfPK6, Kinase-Glo ATP depletion luminescence.
Plasmodium falciparum protein kinase 6 (PK6, PF3D7_1337100), sequence (Q8IDW1 1-305): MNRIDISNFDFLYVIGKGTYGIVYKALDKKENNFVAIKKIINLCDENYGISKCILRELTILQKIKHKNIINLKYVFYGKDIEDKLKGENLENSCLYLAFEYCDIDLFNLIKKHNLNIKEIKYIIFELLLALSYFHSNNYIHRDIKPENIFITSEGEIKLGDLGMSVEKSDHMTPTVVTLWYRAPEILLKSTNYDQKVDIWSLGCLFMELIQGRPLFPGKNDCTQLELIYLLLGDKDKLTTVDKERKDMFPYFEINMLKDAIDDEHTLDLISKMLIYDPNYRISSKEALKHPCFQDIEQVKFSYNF
In assay [7] the target is Protein kinase 7 (PK7), Plasmodium falciparum 3D7 (PF3D7_0213400) (UniProt Q7YTF7). Description: inhibition of Plasmodium PK7 catalytic activity – biochemical, TCAMS antimalarial set, Kinase-Glo luminescence (AID 1159587). Conditions: recombinant PfPK7, Kinase-Glo ATP depletion luminescence.
Protein kinase 7 (PK7), Plasmodium falciparum 3D7 (PF3D7_0213400), sequence (Q7YTF7 1-343): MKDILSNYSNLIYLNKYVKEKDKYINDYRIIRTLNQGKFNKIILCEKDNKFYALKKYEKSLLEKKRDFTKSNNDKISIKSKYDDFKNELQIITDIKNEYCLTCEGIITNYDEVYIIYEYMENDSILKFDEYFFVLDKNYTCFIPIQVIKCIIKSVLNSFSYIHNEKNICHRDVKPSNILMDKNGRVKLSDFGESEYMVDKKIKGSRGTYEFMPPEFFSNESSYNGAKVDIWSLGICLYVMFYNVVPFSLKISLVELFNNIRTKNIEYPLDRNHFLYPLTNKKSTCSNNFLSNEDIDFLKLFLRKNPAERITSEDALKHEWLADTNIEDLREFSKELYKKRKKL
Assay [8] deals with Calcium-dependent protein kinase 4 (Plasmodium falciparum (isolate 3D7)) (UniProt Q8IBS5). Description: PfCDPK4 kinase inhibitors, biochemical, TCAMS library (AID 1159588; cut-off not given, nearly all actives have IC50 up to about 0.91 µM). Particulars: recombinant PfCDPK4, Kinase-Glo ATP depletion luminescence.
Calcium-dependent protein kinase 4 (Plasmodium falciparum (isolate 3D7)), sequence (Q8IBS5 whole entry, looked up): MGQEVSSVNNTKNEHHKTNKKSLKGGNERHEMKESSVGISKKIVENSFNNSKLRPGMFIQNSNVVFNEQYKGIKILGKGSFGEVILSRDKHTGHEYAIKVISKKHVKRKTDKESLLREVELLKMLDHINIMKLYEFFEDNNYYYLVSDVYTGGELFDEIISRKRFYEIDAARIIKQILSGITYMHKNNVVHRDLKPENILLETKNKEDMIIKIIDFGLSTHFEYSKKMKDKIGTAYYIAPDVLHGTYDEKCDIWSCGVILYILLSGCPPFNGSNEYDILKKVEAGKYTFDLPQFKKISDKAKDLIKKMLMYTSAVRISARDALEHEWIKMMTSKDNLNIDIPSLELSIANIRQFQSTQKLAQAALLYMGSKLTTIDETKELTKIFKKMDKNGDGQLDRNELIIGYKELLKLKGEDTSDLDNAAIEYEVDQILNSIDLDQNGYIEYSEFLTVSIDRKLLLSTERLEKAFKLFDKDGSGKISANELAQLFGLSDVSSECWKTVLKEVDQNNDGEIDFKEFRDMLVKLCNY

The inhibition is the change of the read-out against control, counted positive when it falls.

Molecules are shown by their SMILES. Unmarked numbers belong to inactive results. For some of these results: Potency and affinity values are given separately. Activity calls are given as the source filed them. Unless noted, how the calls were made is not given here.

Regarding `NC(N)=NN=Cc1cc([N+](=O)[O-])ccc1Sc1ccccc1CO`, the growth inhibition in assay [1] was -1%; in assay [4] it was 84% (active). In addition, the inhibition was 25% in assay [2] and -2% in assay [3]. Further, the outcome in assay [5], in assay [6], in assay [7] and in assay [8] was inactive.
Consider `CCCCCc1cc(OCCN(C)C)cc2c1C(=O)CC(C)(C)O2`, for which the growth inhibition was -2% in assay [1] and 98% (active) in assay [4]. Moreover, the values for the inhibition in assay [2] and in assay [3] were 5% and 6%, respectively. Besides, the result in assay [5], in assay [6], in assay [7] and in assay [8] was inactive.
Turning to `O=C(Cc1cnc[nH]1)Nc1cccc(-c2cccc(-c3nc4ccc(C(F)(F)F)cc4[nH]3)c2)c1`, the figures for the growth inhibition in assay [1] and in assay [4] were 101% (active) and 102% (active), respectively. In addition, the inhibition is 35% in assay [2] and -3% in assay [3]. Besides, the outcome in assay [5], in assay [6], in assay [7] and in assay [8] was inactive.
Regarding `CCOC(=O)c1c(CNc2ccncc2)n(C)c2cc(Br)c(OC(C)=O)cc12`, the growth inhibition is 93% (active) in assay [1] and 96% (active) in assay [4]. Also, the inhibition is -3% in assay [2] and 5% in assay [3]. The outcome in assay [5], in assay [6], in assay [7] and in assay [8] was inactive.
Turning to `NCc1cccc(-c2ccccc2CNC2CCN(Cc3ccccc3)CC2)c1`, the growth inhibition in assay [1] is 4%; in assay [4], 94% (active). Moreover, the inhibition in assay [2] is -3%; in assay [3], -2%. The outcome in assay [5], in assay [6], in assay [7] and in assay [8] was inactive.
`CN(C)CCNC(=O)c1ccc2c(c1)ncn2-c1cc(OCc2ccccc2C(F)(F)F)c(C(N)=O)s1` (tested in a mixture with another compound): the growth inhibition was 8% in assay [1] and 90% (active) in assay [4]. The inhibition is -9% in assay [2] and 1% in assay [3]. Further, the result in assay [5], in assay [6], in assay [7] and in assay [8] was inactive.
Regarding `COc1cccc(C=Cc2nc(=O)c3ccccc3o2)c1OC`, the growth inhibition in assay [1] and in assay [4] was 97% (active) throughout. The inhibition in assay [2] is -19%; in assay [3] it was 7%. Besides, the outcome in assay [5], in assay [6], in assay [7] and in assay [8] was inactive.
For `CC(C)Cc1nc(N2CCOCC2)c2nnn(Cc3ccccc3)c2n1`, the growth inhibition in assay [1] is 76% (active); in assay [4] it was 98% (active). Also, the figures for the inhibition in assay [2] and in assay [3] were 7% and -2%, respectively. For the same compound, the outcome in assay [5], in assay [6], in assay [7] and in assay [8] was inactive.
As to `Cn1c(=O)n(C)c2cc(CNCCNc3ccnc4cc(Cl)ccc34)ccc21`, the growth inhibition in assay [1] is 96% (active); in assay [4] it was 101% (active). Moreover, the values for the inhibition in assay [2] and in assay [3] were 17% and -1%, respectively. Further, the outcome in assay [5], in assay [6], in assay [7] and in assay [8] was inactive.
In the case of `COc1ccc(CNC2CCN(C)CC2)cc1-c1cccc(S(=O)(=O)NCc2ccccc2)c1`, the figures for the growth inhibition in assay [1] and in assay [4] were 7% and 101% (active), respectively. Besides, the inhibition in assay [2] is 43%; in assay [3], -1%. For the same compound, the outcome in assay [5], in assay [6], in assay [7] and in assay [8] was inactive.
On to `CC(C)(C)[C@@H](Nc1ccc(C#N)c2ccccc12)C(=O)NC1(Cc2ccc(O)cc2)CCCC1`, for which the results for the growth inhibition in assay [1] and in assay [4] were 74% (active) and 90% (active), respectively. Besides, the results for the inhibition in assay [2] and in assay [3] were 14% and 0%, respectively. Moreover, the outcome in assay [5], in assay [6], in assay [7] and in assay [8] was inactive.
On to `COc1ccc(C2CCN(CCCCNC(=O)c3ccc(NC(=O)c4ccc(Cl)cc4)cc3)C2)c(OC)c1` (stereo not given), for which the growth inhibition was -1% in assay [1] and 84% (active) in assay [4]. Moreover, the inhibition in assay [2] is 18%; in assay [3], 2%. For the same compound, the result in assay [5], in assay [6], in assay [7] and in assay [8] was inactive.
As for `COc1cccc(CNc2ncc(-c3ccsc3)c(-c3nccs3)n2)c1`, the values for the growth inhibition in assay [1] and in assay [4] were 82% (active) and 89% (active), respectively. Also, the inhibition in assay [2] was 9%; in assay [3], 3%. Also, the outcome in assay [5], in assay [6], in assay [7] and in assay [8] was inactive.
`Oc1ccccc1-c1nc2cccnc2n1CCc1cccc(C(F)(F)F)c1`: the growth inhibition in assay [1] was 36%; in assay [4] it was 93% (active). Moreover, the inhibition was 4% in assay [2] and -1% in assay [3]. Also, the outcome in assay [5], in assay [6], in assay [7] and in assay [8] was inactive.
For `Cc1ccc(/C=C/C(=O)NC2CCC(N3CCC(c4ccccc4C)CC3)CC2)cc1F` (stereo not given), the growth inhibition in assay [1] is 18%; in assay [4], 96% (active). In addition, the inhibition in assay [2] is 51% (active); in assay [3], 2%. Besides, the outcome in assay [5], in assay [6], in assay [7] and in assay [8] was inactive.
For the compound `CCCCCCCN1CC[C@@H](CCCc2ccnc3ccc(OCCCCN=C(N)NO)cc23)[C@@H](CC)C1`, the growth inhibition in assay [1] was 39%; in assay [4] it was 90% (active). Further, the inhibition in assay [2] is 27%; in assay [3], 2%. The outcome in assay [5], in assay [6], in assay [7] and in assay [8] was inactive.
As for `Cc1noc(C)c1-c1ccc2c(Nc3ccccc3C(C)(C)C)c(C(=O)NCc3cccc4ccccc34)cnc2c1`, the growth inhibition in assay [1] is 64% (active); in assay [4], 96% (active). Moreover, the values for the inhibition in assay [2] and in assay [3] were 4% and -2%, respectively. Also, the result in assay [5], in assay [6], in assay [7] and in assay [8] was inactive.
For the compound `CC(=O)N(C)c1ccc(C(=O)Nc2cccc(-c3cccc(-c4nc5c(C)cccc5[nH]4)c3)c2)cc1`, the results for the growth inhibition in assay [1] and in assay [4] were 30% and 89% (active), respectively. The inhibition was 11% in assay [2] and -2% in assay [3]. The outcome in assay [5], in assay [6], in assay [7] and in assay [8] was inactive.
Regarding `Cc1[nH]c2ccccc2c1C1CCN(CCCCNC(=O)c2ccc(-c3ccc(C#N)cc3)cc2)CC1`, the results for the growth inhibition in assay [1] and in assay [4] were 97% (active) and 101% (active), respectively. Besides, the inhibition in assay [2] was 19%; in assay [3], -3%. Moreover, the outcome in assay [5], in assay [6], in assay [7] and in assay [8] was inactive.
Take `COc1ccc2nccc([C@@H](O)CN3CCC(NC(=O)c4cc5ccccc5[nH]4)CC3)c2c1`: the results for the growth inhibition in assay [1] and in assay [4] were 55% (active) and 96% (active), respectively. Besides, the inhibition in assay [2] is 19%; in assay [3], -3%. Also, the result in assay [5], in assay [6], in assay [7] and in assay [8] was inactive.
